Laboratory results from PubChem BioAssay AID1345085 (National Center for Advancing Translational Sciences (NCATS), 2018).
Records with an inconclusive call do not appear. Calls of active or inactive are those of the source. Calls follow the shape of the dose curve; as a rule, active = well fitted cell-killing curve with a large enough effect; inconclusive = small, poorly fitted or top-dose-only effect, or effect the other way; inactive = no such curve, though single readings can be large or run the other way. *1 amine or outer side, *2 acyl side, *3 side chain or, on linkers, in order; H or OH if unused. Where a SMILES comes first, the peptide text is derived from it. Bridges are numbered along the chain shown (N, C = ends). Roman numbers before positions name the chains, in order. [ ]: non-standard residue; d: D form. Actinocin(9to1) = Cc1c2oc3c(C)ccc(C(=O)[*:1])c3nc-2c(C(=O)[*:2])c(N)c1=O; NMeV = CN[C@H](C(=O)O)C(C)C; Sar = CNCC(=O)O

system: SW626; experiment: Confirmatory qHTS for gynecologic anti-cancer compounds from libraries of approved drugs and bioactive compounds; conditions: gynecologic cancer cell panel viability, ATPlite luminescence, 48 h; series mostly up to 57.6 µM; activity change, negative = viability loss: at the top concentration; also: nearly all actives have a fitted effect of over 55% in size
Procedure, shortened: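 Seeding 1,000 cells per well preceded overnight (16 h) attachment, after which 48 h drug treatment across 57.5 uM–0.977 nM (11 points) was applied. Remaining cellular ATP, detected by ATPlite luminescence, defined IC50.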
% is scaled to controls: 0 for no effect and ±100 for the full control effect; potency is read from the fitted curve at half-maximal effect.

| Compound | Potency | activity change, negative = viability loss |
| --- | --- | --- |
| O=C(c1ccc(F)c(F)c1Nc1ccc(I)cc1F)N1CC(O)([C@@H]2CCCCN2)C1 | 9.68 µM (active) | – |
| Nc1nccc(Oc2ccc(NC(=O)c3c[nH]cc(-c4ccc(F)cc4)c3=O)cc2F)c1Cl | – | -15.5% (inactive) |
| Fc1cc(-c2cccc3ncc(-c4cnn(C5CCNCC5)c4)nc23)cc(F)c1CN1CCOCC1 | 27.3 µM (active) | – |
| O=c1c2ccccc2nc2n1CCc1c-2[nH]c2ccccc12 | – | -13.4% (inactive) |
| Nc1ccccc1NC(=O)c1ccc(CNc2nccc(-c3cccnc3)n2)cc1 | 0.685 µM (active) | – |
| CN1C2CCC1CC(OC(=O)[C@H](CO)c1ccccc1)C2 (stereo partly drawn) | – | -16.8% (inactive) |
| S=c1nc[nH]c2nc[nH]c12 | 6.85 µM (active) | – |
| CCCS(=O)c1ccc2nc(NC(=O)OC)[nH]c2c1 (stereo not drawn) | – | -17.9% (inactive) |
| Cc1c(C)n(Cc2ccc(-c3ccccc3C(=O)O)cc2)c2ccc(C(=O)N[C@@H](C)c3ccc([N+](=O)[O-])cc3)cc12 | – | 30.1% (inactive) |
| COc1cc(Nc2c(C#N)cnc3cc(OCCCN4CCN(C)CC4)c(OC)cc23)c(Cl)cc1Cl | 19.3 µM (active) | – |
| COc1ccc2c(c1)c(CC(=O)O)c(C)n2C(=O)c1ccc(Cl)cc1 | – | 1.53% (inactive) |
| CCN(CC)CCOc1ccc(/C(=C(\Cl)c2ccccc2)c2ccccc2)cc1 | 89.1 µM (active) | – |
| CC(C)n1nc(-c2cc3cc(O)ccc3[nH]2)c2c(N)ncnc21 | 7.69 µM (active) | – |
| CN(C)C/C=C/C(=O)Nc1cc2c(Nc3ccc(F)c(Cl)c3)ncnc2cc1OC1CCOC1 (stereo not drawn) | 27.3 µM (active) | – |
| Cc1cnc(Nc2ccc(OCCN3CCCC3)cc2)nc1Nc1cccc(S(=O)(=O)NC(C)(C)C)c1 | 19.3 µM (active) | – |
| CN1CCN(c2ccc(OC(F)(F)F)c(Nc3ncc4c(n3)-c3c(c(C(N)=O)nn3CCO)CC4)c2)CC1 | – | 3.2% (inactive) |
| CN(NC(=O)CC(=O)NN(C)C(=S)c1ccccc1)C(=S)c1ccccc1 | 0.0968 µM (active) | – |

| Compound | Potency | activity change, negative = viability loss |
| --- | --- | --- |
| O=c1[nH]c(=O)n([C@H]2C[C@H](O)[C@@H](CO)O2)cc1F | – | 22.9% (inactive) |
| O=C(CCCCCCNC(=O)c1cnc(N(c2ccccc2)c2ccccc2)nc1)NO | 7.69 µM (active) | – |
| OCc1ccc(-c2ccc(-c3ccc(CO)s3)o2)s1 | 10.6 µM (active) | – |
| O=C1Cc2cc(CCN3CCN(c4nsc5ccccc45)CC3)c(Cl)cc2N1 | – | -0.656% (inactive) |
| CCCCc1oc2ccccc2c1C(=O)c1cc(I)c(OCCN(CC)CC)c(I)c1 | 79.4 µM (active) | – |
| CNCc1ccc(-c2[nH]c3cc(F)cc4c3c2CCNC4=O)cc1 | – | -7.71% (inactive) |
| CC(=O)OC12COC1CC(O)C1(C)C(=O)C(O)C3=C(C)C(OC(=O)C(O)C(NC(=O)OC(C)(C)C)c4ccccc4)CC(O)(C(OC(=O)c4ccccc4)C21)C3(C)C (stereo not drawn) | – | 8.89% (inactive) |
| C=CC(=O)Nc1cc2c(Nc3ccc(F)c(Cl)c3)ncnc2cc1OCCCN1CCOCC1 | 21.7 µM (active) | – |
| NS(=O)(=O)c1ccc(Nc2nc(OCC3CCCCC3)c3[nH]cnc3n2)cc1 | – | -23.4% (inactive) |
| CC(Oc1cc(-n2cnc3ccc(CN4CCN(C)CC4)cc32)sc1C(N)=O)c1ccccc1C(F)(F)F (stereo not drawn) | 24.3 µM (active) | – |
| CN1CCCC(n2nc(Cc3ccc(Cl)cc3)c3ccccc3c2=O)CC1 (stereo not drawn) | 27.3 µM (active) | – |
| O=c1cc(CN2CCOCC2)occ1OCCCCCSc1ccnc2cc(C(F)(F)F)ccc12 | – | 0.329% (inactive) |
| c1cc(N[C@@H]2CCNC2)nc(-c2cnc3ccc(-c4cn[nH]c4)cn23)c1 | – | 20.5% (inactive) |
| Cc1c2oc3c(C)ccc(C(=O)N[C@@H]4C(=O)N[C@H](C(C)C)C(=O)N5CCC[C@H]5C(=O)N(C)CC(=O)N(C)[C@@H](C(C)C)C(=O)O[C@@H]4C)c3nc-2c(C(=O)N[C@@H]2C(=O)N[C@H](C(C)C)C(=O)N3CCC[C@H]3C(=O)N(C)CC(=O)N(C)[C@@H](C(C)C)C(=O)O[C@@H]2C)c(N)c1=O (I: T[dV]P[Sar][NMeV] / II: T[dV]P[Sar][NMeV]; ester I:1-I:C, II:1-II:C; linker I:N-II:N via Actinocin(9to1)) | 0.0863 µM (active) | – |
| Cc1cnc(Nc2cccc(CN3CCOCC3)c2)nc1Nc1cccc(S(=O)(=O)NC(C)(C)C)c1 | 24.3 µM (active) | – |
| CCN[C@H]1C[C@H](C)S(=O)(=O)c2sc(S(N)(=O)=O)cc21 | – | 47.2% (inactive) |
